Measured values taken from PubChem BioAssay (NCI).
Compounds without any hit were thinned out: in the full panel of roughly 83,000, 20% have a hit.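 Growth was measured after 48 h exposure to one concentration of compound in 96-well plates. Values under 10 count as active.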 Unmarked numbers belong to inactive results. Activity calls are given as the source filed them.

Assays:
Assay in all cases: NCI-60 one-dose screen, 48 h (100 = growth as untreated, 0 = no growth, -100 = all killed)
Conditions in all cases: 10 µM unless noted
[1] = test system: SK-MEL-2 melanoma
[2] = test system: EKVX NSCLC
[3] = test system: SN12C renal
[4] = test system: UO-31 renal
[5] = test system: TK-10 renal
[6] = test system: ACHN renal
[7] = test system: A498 renal
[8] = test system: CCRF-CEM leukemia
[9] = test system: MOLT-4 leukemia
[10] = test system: SR leukemia
[11] = test system: RPMI-8226 leukemia
[12] = test system: OVCAR-8 ovarian
[13] = test system: OVCAR-5 ovarian
[14] = test system: OVCAR-4 ovarian
[15] = test system: SK-OV-3 ovarian
[16] = test system: IGROV1 ovarian
[17] = test system: OVCAR-3 ovarian
[18] = test system: HS 578T breast
[19] = test system: NCI/ADR-RES ovarian
[20] = test system: T-47D breast

| SMILES | growth [1] | growth [2] | growth [3] | growth [4] | growth [5] | growth [6] | growth [7] | growth [8] | growth [9] | growth [10] | growth [11] | growth [12] | growth [13] | growth [14] | growth [15] | growth [16] | growth [17] | growth [18] | growth [19] | growth [20] |
| --- | --- | --- | --- | --- | --- | --- | --- | --- | --- | --- | --- | --- | --- | --- | --- | --- | --- | --- | --- | --- |
| C#C[C@@]1(O)[C@@H](CO)O[C@@H](n2cc(F)c3c(N)ncnc32)[C@@H]1O | -1.11% (active) | 1.34% (active) | 2.43% (active) | -15.5% (active) | 3.69% (active) | -10.6% (active) | -76% (active) | 13.3% | 4.47% (active) | 12.9% | 5.11% (active) | 9.54% (active) | 9.96% (active) | 4.75% (active) | -7.75% (active) | -17.4% (active) | 10.9% | 28.4% | 4.76% (active) | -13.8% (active) |
| CC(C)(C)CC(C)(C)Cc1ccc(OCCOCC[N+](C)(C)Cc2ccccc2)cc1 | 28.4% | 74.7% | 8.79% (active) | 97.1% | 49.4% | 97.4% | 63.8% | 10% | 7.43% (active) | -27.8% (active) | -53.4% (active) | 22.8% | 74% | 7.03% (active) | 46.9% | -16.7% (active) | 0.137% (active) | 26.3% | 99.9% | 0.793% (active) |
| COc1ccc(-c2nnc(N3CCN(C(=O)CN4CCN(c5ccc(OC)cc5)CC4)CC3)nc2-c2ccc(OC)cc2)cc1 | -63.6% (active) | 41.5% | -72.7% (active) | -64.4% (active) | 28.6% | 54.6% | 98.1% | -50.7% (active) | -54.2% (active) | -54.2% (active) | -59.8% (active) | -54.9% (active) | 111% | -48.3% (active) | 101% | -60.8% (active) | -96.1% (active) | 21% | -40.6% (active) | -64.5% (active) |
| CCOC(=O)/C(=C/c1c(-c2ccccc2)[nH]c2ccccc12)C(=O)c1ccc(Cl)cc1 | 61.8% | 30.6% | 56% | 57.9% | 82.2% | 19.3% | 73.7% | 14.5% | 1.71% (active) | 9.07% (active) | -17.2% (active) | 59.8% | 95.8% | 46.8% | 81.6% | 98.5% | 38.5% | 63.4% | 45.4% | 24.9% |
| C(=C\c1cn(-c2ccccc2)nc1-c1ccccc1)/c1nnc(-c2c[nH]c3ccccc23)o1 | 86% | 50.8% | 27.9% | 73.2% | 22.8% | 40% | 109% | 78.8% | 69.4% | 48.1% | 40.8% | 35.2% | 93.3% | 47.9% | 91.8% | 59.2% | 20.9% | 44.7% | 51.8% | 55.5% |
| O=c1[nH]c2ccccc2cc1-c1nc2ccncc2[nH]1 | 73.9% | 81.9% | 94.3% | 78.4% | 73.8% | 72.2% | 88.7% | 59.5% | 45.8% | 46.8% | -0.575% (active) | 88.7% | 112% | 85.5% | 90.5% | 84.2% | 90.9% | 76.1% | 108% | 77.8% |
| COc1c(O)cc2oc3cc(O[C@@H]4OC(C)[C@@H](O)[C@H](O)C4O)c(CC=C(C)C)c(O)c3c(=O)c2c1CC=C(C)C (stereo not given in full) | 90.5% | 82% | 99.7% | 80.3% | 92.6% | 102% | 67.9% | 83.5% | 65.1% | 103% | 73.2% | 99.3% | 119% | 102% | 113% | 83.9% | 94.7% | 98.4% | 102% | 86.6% |
| COc1cc(/C=C/C(=O)c2ccc(NC(=O)CSc3nnc(-c4cc(OC)c(OC)c(OC)c4)n3-c3ccccc3)cc2)cc(OC)c1OC | 32.1% | 31.3% | 41% | -50.3% (active) | 45.1% | 17.9% | -12.1% (active) | 6.02% (active) | 5.18% (active) | 2.13% (active) | -13.1% (active) | 10% | 61.4% | 54.8% | 38% | 7.57% (active) | -17.8% (active) | 83.1% | 44.3% | 50.3% |
| CCCn1c(N)c(C(N)=O)sc1=S | 93.3% | 116% | 93.8% | 79.2% | 130% | 93.9% | 98.5% | 108% | 97% | 66.6% | 94.5% | 106% | 90.8% | 111% | 103% | 100% | 103% | 95.7% | 104% | 94.8% |
| S=C(Nc1ccccc1)c1ccccn1 | 103% | 93.1% | 85.9% | 57% | 109% | 93.5% | 91.4% | 37.5% | 80% | 56.1% | 56.5% | 91.2% | 88.9% | 100% | 90.9% | 1.38% (active) | 67.7% | 101% | 93.1% | 96.6% |
| COC(=O)CCc1n(Cc2ccc3ccccc3c2)c2ccccc2[n+]1Cc1ccc2ccccc2c1 | -56.2% (active) | 42.1% | 7.8% (active) | 78.9% | -5.81% (active) | 86.8% | 8.46% (active) | 9.86% (active) | 3.6% (active) | -47.7% (active) | -21.3% (active) | 6.77% (active) | 18% | 7.13% (active) | 10.8% | -26.4% (active) | -14.2% (active) | 25% | 100% | -0.425% (active) |
| O=C1C(=O)c2c(nc3ccc(C(F)(F)F)cn23)-c2ccccc21 | -67.1% (active) | -72.5% (active) | -84.4% (active) | -97.5% (active) | -97.3% (active) | -99.1% (active) | -92.9% (active) | 0.668% (active) | -33.1% (active) | -5.53% (active) | -26.6% (active) | -96% (active) | -78% (active) | -95.9% (active) | -99.6% (active) | -58.9% (active) | -63% (active) | -15.3% (active) | -14.1% (active) | -50.6% (active) |
| N#Cc1ccc(N2Cc3cc(Cl)ccc3OC3=C2C(=O)N(Cc2ccccc2)C3=O)cc1 | -38.7% (active) | 43.8% | -39.5% (active) | -90.5% (active) | -66.3% (active) | -85.6% (active) | 129% | -9.47% (active) | -24.7% (active) | -25.7% (active) | -23.3% (active) | 4.56% (active) | -5.13% (active) | -7.68% (active) | 94.2% | 13% | -82.1% (active) | 38.1% | 6.99% (active) | -60.1% (active) |
| O=C(CCc1nnco1)c1nc2ccc([N+](=O)[O-])cc2[nH]1 | 94.7% | 94% | 107% | 74.9% | 146% | 101% | 126% | 109% | 97.9% | 91.5% | 129% | 105% | 108% | 105% | 107% | 97.6% | 105% | 102% | 104% | 101% |
| Cc1nnc(/N=C2\NC(=O)/C(=C/c3ccc(N(C)C)cc3)S2)s1 | 83.1% | 82.8% | 83.8% | 70.6% | 87.3% | 71.8% | 67% | 62.6% | 80.8% | 44.2% | 58.9% | 78.6% | 99.9% | 75.4% | 72% | 60% | 45.4% | 85.6% | 52.2% | 73.6% |
| N#Cc1c(-c2ccc(F)cc2)nc(N/N=C/c2cccc(O)c2)nc1N1CCOCC1 | 85.9% | 86.9% | 96.7% | 45.3% | 63.3% | 66.9% | 78.7% | 56.4% | 40% | 2.93% (active) | 41.3% | 69.7% | 108% | 79.7% | 93.9% | 61.4% | 78.6% | 84.4% | 72.8% | 89.2% |
